Experimental data as given in PubChem BioAssay (EPA / NIEHS).
Where “and” joins values, the source holds several entries; their conditions need not be identical. Equal values may be shown once. More than one record can exist for a structure, and the calls need not agree. Calls of active or inactive are those of the source. Rule for the calls: active = hit-call score of the fitted dose curve at least 0.9, where 1 is the maximum; inactive = score below 0.9.

How the values were obtained:
[1] = target: Bile acid receptor (Homo sapiens) (UniProt Q96RI1); experiment: ATG_IR1_CIS: Attagene CIS-FACTORIAL HepG2 Assay for human Nuclear Receptor Subfamily 1 Group H Member 4 (NR1H4), IR1 submotif (AID 2282946); settings: IR1 reporter transcription, actives raise or lower the signal
Bile acid receptor (Homo sapiens), sequence (Q96RI1 whole entry, looked up): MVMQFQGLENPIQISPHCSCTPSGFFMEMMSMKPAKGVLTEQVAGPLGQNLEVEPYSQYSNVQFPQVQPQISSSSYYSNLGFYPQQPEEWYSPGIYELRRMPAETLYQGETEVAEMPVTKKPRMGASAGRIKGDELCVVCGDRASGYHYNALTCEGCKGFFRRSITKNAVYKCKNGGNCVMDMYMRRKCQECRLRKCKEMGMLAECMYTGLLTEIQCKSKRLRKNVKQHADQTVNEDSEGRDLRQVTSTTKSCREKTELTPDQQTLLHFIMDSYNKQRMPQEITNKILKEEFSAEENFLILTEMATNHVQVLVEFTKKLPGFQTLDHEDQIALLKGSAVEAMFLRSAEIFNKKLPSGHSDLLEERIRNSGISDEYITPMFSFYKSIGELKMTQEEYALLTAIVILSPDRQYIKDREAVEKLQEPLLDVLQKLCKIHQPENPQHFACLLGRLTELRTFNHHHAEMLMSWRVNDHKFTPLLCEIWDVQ
Summary of the method: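 HepG2 cells transiently transfected with multiplexed cis-element reporter units read endogenous transcription factor activity. After 24 h compound exposure, reporter mRNA was quantified by RT-PCR, fluorescent labelling, HpaI digestion and capillary electrophoresis; bidirectional fitting versus DMSO baseline.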

[2] = ATG_GRE_CIS: Attagene CIS-FACTORIAL HepG2 Assay for human Glucocorticoid Response Elements (GRE) (AID 2282947); settings: HepG2 GRE cis-reporter, Attagene multiplex mRNA; actives raise or lower the signal
Summary of the method: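 Reporter transcripts read by RT-PCR with capillary electrophoresis fluorescence after a 24 h chemical exposure of HepG2 cells transiently transfected with multiple cis-element reporter units. Gain or loss fitted against DMSO.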

[3] = ATG_ISRE_CIS: Attagene CIS-FACTORIAL HepG2 Assay for human Interferon Regulatory Factor 1 (IRF1) binding to an Interferon-Stimulated Response Element (ISRE) (AID 2282948); settings: HepG2 ISRE cis-reporter (Attagene), mRNA transcription readout; actives raise or lower the signal
Summary of the method: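 Multiplexed mRNA reporter readout in human liver HepG2 cells: cis-element-driven reporters transfected, compound added for 24 h, transcripts amplified, fluorescently labelled and sized by capillary electrophoresis; curve fitting bidirectional against DMSO.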

[4] = ATG_M_32_CIS: Attagene CIS-FACTORIAL HepG2 Assay for M32 Transcription Factor (Internal Marker) (AID 2282949); settings: HepG2 Attagene cis-factorial M32 reporter, mRNA; actives raise or lower the signal;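 note: background control marker of the multiplexed CIS panel rather than a real target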
Summary of the method: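 HepG2 transfectants (cis-regulated reporter transcription units) dosed 24 h. Reporter mRNA by RT-PCR plus CE, analysed as gain or loss relative to DMSO.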

[5] = ATG_M_06_CIS: Attagene CIS-FACTORIAL HepG2 Assay for M06 Transcription Factor (Internal Marker) (AID 2282950); settings: HepG2 Attagene CIS-FACTORIAL M06 internal marker reporter; actives raise or lower the signal
Summary of the method: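 Internal background marker within multiplexed cis-reporter HepG2 system. Cells transiently transfected, dosed 24 h; reporter mRNA measured by RT-PCR, HpaI digestion and capillary electrophoresis. Bidirectional fit relative to DMSO.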

[6] = target: Hypoxia-inducible factor 1-alpha (Homo sapiens) (UniProt Q16665); experiment: ATG_HIF1a_CIS: Attagene CIS-FACTORIAL HepG2 Assay for human Hypoxia Inducible Factor 1 (HIF1A) (AID 2282951); settings: HepG2 Attagene cis-factorial HIF1a reporter transcription; actives raise or lower the signal
Hypoxia-inducible factor 1-alpha (Homo sapiens), sequence (Q16665 whole entry, looked up): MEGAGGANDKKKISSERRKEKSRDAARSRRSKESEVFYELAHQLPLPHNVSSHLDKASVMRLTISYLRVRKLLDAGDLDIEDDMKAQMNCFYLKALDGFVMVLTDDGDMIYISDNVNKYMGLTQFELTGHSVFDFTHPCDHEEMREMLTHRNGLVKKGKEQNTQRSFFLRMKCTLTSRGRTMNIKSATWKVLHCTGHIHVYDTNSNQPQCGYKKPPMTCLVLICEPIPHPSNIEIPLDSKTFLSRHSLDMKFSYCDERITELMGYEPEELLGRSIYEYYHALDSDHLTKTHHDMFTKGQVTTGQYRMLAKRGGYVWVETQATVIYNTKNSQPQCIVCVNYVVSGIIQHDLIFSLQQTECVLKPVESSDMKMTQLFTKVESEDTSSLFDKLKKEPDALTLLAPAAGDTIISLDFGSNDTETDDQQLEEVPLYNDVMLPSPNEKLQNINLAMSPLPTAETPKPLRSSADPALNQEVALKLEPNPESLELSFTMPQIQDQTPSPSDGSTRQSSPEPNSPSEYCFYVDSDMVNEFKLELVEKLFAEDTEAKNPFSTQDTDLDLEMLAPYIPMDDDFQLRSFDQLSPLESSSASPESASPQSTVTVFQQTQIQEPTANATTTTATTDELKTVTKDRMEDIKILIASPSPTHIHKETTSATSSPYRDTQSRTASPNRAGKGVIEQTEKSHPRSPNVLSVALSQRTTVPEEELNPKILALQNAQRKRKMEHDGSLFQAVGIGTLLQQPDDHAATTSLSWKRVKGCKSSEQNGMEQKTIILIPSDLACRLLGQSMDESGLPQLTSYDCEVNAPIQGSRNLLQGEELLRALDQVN
Summary of the method: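 Dosed 24 h, transfected HepG2 cells yielded total RNA whose reporter transcripts were RT-PCR-amplified and sized by capillary electrophoresis using fluorescent labelling; DMSO defined baseline, with gain and loss of signal both fitted.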

[7] = target: Hepatocyte nuclear factor 6 (Homo sapiens) (UniProt Q9UBC0); experiment: ATG_HNF6_CIS: Attagene CIS-FACTORIAL HepG2 Assay for human Hepatocyte Nuclear Factor 6 (HNF6) (AID 2282952); settings: HepG2 Attagene cis-factorial HNF6 reporter transcription; actives raise or lower the signal
Hepatocyte nuclear factor 6 (Homo sapiens), sequence (Q9UBC0 whole entry, looked up, the tested form may be a part): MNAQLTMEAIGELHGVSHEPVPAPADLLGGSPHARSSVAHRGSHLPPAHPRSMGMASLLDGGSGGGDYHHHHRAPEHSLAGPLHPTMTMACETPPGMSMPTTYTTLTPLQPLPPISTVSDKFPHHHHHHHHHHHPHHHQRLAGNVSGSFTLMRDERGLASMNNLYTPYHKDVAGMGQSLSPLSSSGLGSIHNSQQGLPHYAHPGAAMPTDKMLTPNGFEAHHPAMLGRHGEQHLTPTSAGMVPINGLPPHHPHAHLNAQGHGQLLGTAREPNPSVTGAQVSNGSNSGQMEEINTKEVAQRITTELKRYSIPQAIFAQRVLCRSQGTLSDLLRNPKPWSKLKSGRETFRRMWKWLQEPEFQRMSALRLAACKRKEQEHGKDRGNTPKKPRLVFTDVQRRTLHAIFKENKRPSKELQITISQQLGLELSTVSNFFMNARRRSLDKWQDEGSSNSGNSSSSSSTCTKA
Summary of the method: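 First, HepG2 cells were transfected with the multiplexed cis reporter library and dosed with chemical for 24 h. Next, RNA was reverse-transcribed, PCR-amplified and fluorescently labelled. Finally, HpaI-digested fragments were read by capillary electrophoresis.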

[8] = target: Heat shock factor protein 1 (Homo sapiens) (UniProt Q00613); experiment: ATG_HSE_CIS: Attagene CIS-FACTORIAL HepG2 Assay for human Heat Shock Transcription Factor 1 (HSE) (AID 2282953); settings: HepG2 HSE cis-reporter, Attagene RNA transcription; actives raise or lower the signal
Heat shock factor protein 1 (Homo sapiens), sequence (Q00613 whole entry, looked up): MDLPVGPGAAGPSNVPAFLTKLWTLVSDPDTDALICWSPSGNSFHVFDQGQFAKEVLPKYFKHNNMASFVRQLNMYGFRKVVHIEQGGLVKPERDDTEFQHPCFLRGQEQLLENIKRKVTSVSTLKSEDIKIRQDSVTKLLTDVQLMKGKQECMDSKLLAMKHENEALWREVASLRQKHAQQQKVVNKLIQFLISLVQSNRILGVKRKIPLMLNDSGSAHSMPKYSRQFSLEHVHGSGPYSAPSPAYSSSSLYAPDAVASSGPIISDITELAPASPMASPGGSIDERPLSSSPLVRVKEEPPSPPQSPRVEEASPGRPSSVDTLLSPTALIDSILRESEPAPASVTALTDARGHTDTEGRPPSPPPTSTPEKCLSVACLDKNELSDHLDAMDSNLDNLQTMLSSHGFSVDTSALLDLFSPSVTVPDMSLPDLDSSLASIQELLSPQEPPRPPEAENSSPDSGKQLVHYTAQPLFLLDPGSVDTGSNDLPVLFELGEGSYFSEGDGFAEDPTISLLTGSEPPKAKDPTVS
Summary of the method: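 HepG2 cells transfected with cis-promoter reporter units sensing endogenous transcription factor activity; reporter mRNA quantified 24 h post-dose by RT-PCR and capillary electrophoresis of 6-FAM-labelled products. Bidirectional fitting against DMSO.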

[9] = ATG_MRE_CIS: Attagene CIS-FACTORIAL HepG2 Assay for human Metal Responsive Element (MRE) (AID 2282954); settings: HepG2 MRE cis-reporter transcription, Attagene multiplex; actives raise or lower the signal
Summary of the method: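 Endogenous MRE-dependent transcription read as reporter mRNA in transiently transfected human HepG2 cells at 24 h. RNA reverse-transcribed, PCR-amplified, labelled and resolved by capillary electrophoresis; gain or loss relative to DMSO.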

[10] = ATG_PBREM_CIS: Attagene CIS-FACTORIAL HepG2 Assay for human Phenobarbital-responsive Enhancer Module (PBREM) (AID 2282955); settings: HepG2 PBREM cis-reporter, Attagene multiplexed transcription; actives raise or lower the signal
Summary of the method: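 Transfected liver-derived HepG2 cells exposed 24 h; PBREM reporter transcript quantified via RT-PCR and capillary electrophoresis, with activity in either direction referenced to DMSO.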

[11] = target: Paired box protein Pax-6 (Homo sapiens) (UniProt P26367); experiment: ATG_Pax6_CIS: Attagene CIS-FACTORIAL HepG2 Assay for human Paired Box 6 (PAX6) (AID 2282956); settings: HepG2 CIS-FACTORIAL PAX6 reporter transcription, RNA readout; actives raise or lower the signal
Paired box protein Pax-6 (Homo sapiens), sequence (P26367 whole entry, looked up): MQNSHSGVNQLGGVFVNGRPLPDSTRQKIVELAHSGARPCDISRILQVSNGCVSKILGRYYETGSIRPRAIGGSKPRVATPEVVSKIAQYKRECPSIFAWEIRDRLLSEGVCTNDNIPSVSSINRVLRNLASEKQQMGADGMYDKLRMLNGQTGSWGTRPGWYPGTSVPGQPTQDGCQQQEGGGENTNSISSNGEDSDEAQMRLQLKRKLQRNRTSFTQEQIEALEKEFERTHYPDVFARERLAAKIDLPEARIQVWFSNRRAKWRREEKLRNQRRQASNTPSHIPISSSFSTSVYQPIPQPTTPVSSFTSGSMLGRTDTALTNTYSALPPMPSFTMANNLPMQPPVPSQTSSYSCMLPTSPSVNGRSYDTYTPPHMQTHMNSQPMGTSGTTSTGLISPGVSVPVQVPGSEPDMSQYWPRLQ
Summary of the method: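 Fluorescent RT-PCR products separated by capillary electrophoresis report PAX6-linked promoter mRNA in HepG2 cells 24 h post-dose. Curves fitted bidirectionally, DMSO as negative control.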

[12] = ATG_PXRE_CIS: Attagene CIS-FACTORIAL HepG2 Assay for human Pregnane X Receptor Element (PXRE) (AID 2282957); settings: HepG2 Attagene CIS-FACTORIAL PXRE reporter, mRNA; actives raise or lower the signal
Summary of the method: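 After a 24 h chemical incubation, total RNA from transfected HepG2 cells was reverse-transcribed and reporter cDNA amplified, FAM-labeled, HpaI-digested and sized by capillary electrophoresis. DMSO served as baseline for bidirectional curve fitting.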

[13] = ATG_PPRE_CIS: Attagene CIS-FACTORIAL HepG2 Assay for human Peroxisome Proliferator-activated Response Element (PPRE) (AID 2282958); settings: HepG2 PPRE cis-element reporter, Attagene transcription factor profiling; actives raise or lower the signal
Summary of the method: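 Measured endpoint: PPRE-controlled reporter mRNA, detected by RT-PCR and capillary electrophoresis fluorescence, from transiently transfected HepG2 cells 24 h after dosing. Curves fitted in both directions using DMSO baseline.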

[14] = ATG_RORE_CIS: Attagene CIS-FACTORIAL HepG2 Assay for human RAR-related Orphan Receptor Element (RORE) (AID 2282959); settings: HepG2 Attagene cis-factorial RORE reporter, mRNA; actives raise or lower the signal
Summary of the method: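 Transiently transfected HepG2 reporter cells were treated 24 h. Reporter transcripts were detected by RT-PCR and capillary electrophoresis, with bidirectional fitting against DMSO.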

[15] = ATG_Sox_CIS: Attagene CIS-FACTORIAL HepG2 Assay for human SRY-box transcription factor (SOX) (AID 2282960); settings: HepG2 Attagene cis-factorial SOX reporter, mRNA; actives raise or lower the signal
Summary of the method: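 Gain- or loss-of-signal endpoint, fitted bidirectionally with DMSO as negative control. Based on reporter mRNA from transfected HepG2 cells harvested 24 h post-treatment and quantified via RT-PCR and capillary electrophoresis.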

[16] = target: Transcription factor Sp1 (Homo sapiens) (UniProt P08047); experiment: ATG_Sp1_CIS: Attagene CIS-FACTORIAL HepG2 Assay for human Specificity Protein 1 (Sp1) (AID 2282961); settings: HepG2 Sp1 cis-reporter transcription, actives raise or lower the signal
Transcription factor Sp1 (Homo sapiens), sequence (P08047 whole entry, looked up, the tested form may be a part): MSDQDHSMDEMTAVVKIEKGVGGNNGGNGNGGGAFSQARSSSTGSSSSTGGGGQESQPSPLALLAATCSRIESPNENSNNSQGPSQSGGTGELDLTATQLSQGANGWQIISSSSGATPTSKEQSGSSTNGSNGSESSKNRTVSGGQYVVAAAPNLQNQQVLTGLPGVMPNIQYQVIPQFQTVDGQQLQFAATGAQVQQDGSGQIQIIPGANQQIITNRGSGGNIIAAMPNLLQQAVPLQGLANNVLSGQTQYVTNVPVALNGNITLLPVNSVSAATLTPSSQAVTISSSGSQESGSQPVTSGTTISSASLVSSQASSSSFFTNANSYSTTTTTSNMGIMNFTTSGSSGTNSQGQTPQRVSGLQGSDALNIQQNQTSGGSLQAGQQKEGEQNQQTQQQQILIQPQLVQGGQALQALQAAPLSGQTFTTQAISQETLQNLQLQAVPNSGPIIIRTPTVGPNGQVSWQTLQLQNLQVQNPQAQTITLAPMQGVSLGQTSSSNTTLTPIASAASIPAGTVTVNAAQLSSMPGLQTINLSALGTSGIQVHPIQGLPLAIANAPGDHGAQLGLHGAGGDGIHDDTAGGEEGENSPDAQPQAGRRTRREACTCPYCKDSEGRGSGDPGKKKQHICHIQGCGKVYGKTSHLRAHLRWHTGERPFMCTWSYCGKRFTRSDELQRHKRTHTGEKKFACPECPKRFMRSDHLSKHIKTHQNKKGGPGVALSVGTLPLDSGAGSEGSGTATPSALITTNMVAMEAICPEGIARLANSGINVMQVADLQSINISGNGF
Summary of the method: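 Endpoint reflects endogenous Sp1 transcriptional activity, not an exogenous fusion protein: HepG2 cells with transfected cis-regulated reporters, 24 h dosing, RT-PCR/capillary electrophoresis mRNA read-out, DMSO-normalised bidirectional fit.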

[17] = ATG_SREBP_CIS: Attagene CIS-FACTORIAL HepG2 Assay for human Sterol Regulatory Element Binding (SREBP) (AID 2282962); settings: HepG2 Attagene cis-factorial SREBP reporter, mRNA; actives raise or lower the signal
Summary of the method: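 Endogenous factor activity is measured in HepG2 through multiplexed reporter units under cis-element control. Following a 24 h incubation, reporter transcripts are reverse-transcribed, PCR-amplified and sized by capillary electrophoresis; activity is fitted in both directions relative to DMSO.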

[18] = target: Signal transducer and activator of transcription 3 (Homo sapiens) (UniProt P40763); experiment: ATG_STAT3_CIS: Attagene CIS-FACTORIAL HepG2 Assay for human Signal Transducer and Activator of Transcription 3 (STAT3) (AID 2282963); settings: HepG2, Attagene cis-factorial STAT3 reporter transcription; actives raise or lower the signal
Signal transducer and activator of transcription 3 (Homo sapiens), sequence (P40763 whole entry, looked up): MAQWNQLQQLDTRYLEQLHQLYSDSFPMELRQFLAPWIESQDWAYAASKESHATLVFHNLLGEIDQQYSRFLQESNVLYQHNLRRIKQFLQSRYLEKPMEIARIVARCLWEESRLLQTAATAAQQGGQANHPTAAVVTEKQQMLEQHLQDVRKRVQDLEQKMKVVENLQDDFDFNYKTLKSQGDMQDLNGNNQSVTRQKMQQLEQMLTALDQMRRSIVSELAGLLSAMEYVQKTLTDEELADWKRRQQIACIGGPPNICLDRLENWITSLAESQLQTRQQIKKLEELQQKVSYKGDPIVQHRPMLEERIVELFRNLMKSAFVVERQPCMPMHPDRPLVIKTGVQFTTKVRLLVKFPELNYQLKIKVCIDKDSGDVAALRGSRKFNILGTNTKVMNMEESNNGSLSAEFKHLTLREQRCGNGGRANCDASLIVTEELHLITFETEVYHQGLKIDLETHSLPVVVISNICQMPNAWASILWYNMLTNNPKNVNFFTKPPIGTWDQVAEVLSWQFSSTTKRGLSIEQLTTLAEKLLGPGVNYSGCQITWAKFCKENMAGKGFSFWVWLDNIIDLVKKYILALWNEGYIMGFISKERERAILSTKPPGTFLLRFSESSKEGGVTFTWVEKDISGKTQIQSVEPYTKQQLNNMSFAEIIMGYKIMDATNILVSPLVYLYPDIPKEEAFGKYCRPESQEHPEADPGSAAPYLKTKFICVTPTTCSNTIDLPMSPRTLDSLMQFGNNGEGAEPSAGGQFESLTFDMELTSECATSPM
Summary of the method: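 Readout is reporter transcript quantified by RT-PCR and capillary electrophoresis, with 6-FAM primer extension and HpaI digestion. Total RNA is taken 24 h after dosing transiently transfected HepG2 carrying cis-regulated reporter units. Bidirectional fit against DMSO.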

[19] = ATG_TA_CIS: Attagene CIS-FACTORIAL HepG2 Assay for human TA Basal Promoter (AID 2282964); settings: HepG2 Attagene CIS-factorial TA basal promoter reporter; actives raise or lower the signal
Summary of the method: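 HepG2 cells transiently transfected with multiple reporter units under cis promoter elements, reporting endogenous transcription factor activity; this endpoint tracks the TA basal promoter as background control. Reporter mRNA after 24 h dosing measured by RT-PCR/capillary electrophoresis; bidirectional fits versus DMSO.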

[20] = ATG_TCF_b_cat_CIS: Attagene CIS-FACTORIAL HepG2 Assay for human T-Cell-Factor with beta-catenin (TCF/b-cat) (AID 2282965); settings: HepG2 TCF/beta-catenin cis-reporter transcription, actives raise or lower the signal
Summary of the method: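 Endogenous TCF/LEF activity read as reporter transcript level via RT-PCR and capillary electrophoresis fluorescence in transfected HepG2, 24 h exposure; gain or loss of signal fitted against DMSO controls.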

Measured: AC50

O=C(O)CN(CC(=O)O)CC(=O)O
not listed: [20]
inactive: all other assays above

CC(COCC(C)OC(=O)c1ccccc1)OC(=O)c1ccccc1 (stereo not drawn)
active: [12] 35.3 µM
not listed: [20]
inactive: all other assays above

CC(C)c1cccc(C(C)C)c1
not listed: [10] | [20]
inactive: all other assays above

CCCCC(CC)COC(=O)CCCCCCCC(=O)OCC(CC)CCCC (stereo not drawn)
active: [6] 61.9 µM
not listed: [13] | [14]
inactive: all other assays above

CCCCc1nc2cccnc2n1Cc1ccc(-c2ccccc2-c2nnn[nH]2)cc1
active: [12] 27.2 µM
not listed: [13] | [20]
inactive: all other assays above

CCCCC(CC)CO (stereo not drawn)
active: [12] 27.5 µM
inactive: all other assays above

NC(=Nc1ccccc1)Nc1ccccc1
active: [3] 5.79 µM | [9] 28 µM | [11] 34.6 µM | [14] 29.5 µM
not listed: [10] | [20]
inactive: all other assays above

COc1ccc(C(=O)Nc2nc3ccccc3c(NCc3ccccc3)c2C#N)cc1
active: [6] 26.5 µM | [12] 0.641 µM | [13] 1.68 µM | [17] 4.43 µM
not listed: [20]
inactive: all other assays above

O=C1c2c(O)cccc2Cc2cccc(O)c21
active: [6] 26.6 µM
inactive: all other assays above

CCCCCCC(CCCCCCCCCCC(=O)OCC(COC(C)=O)OC(C)=O)OC(C)=O (stereo not drawn)
active: [8] 90.7 µM | [12] 50 µM | [13] 39.6 µM | [20] 50 µM
not listed: [10] | [18]
inactive: all other assays above

C=CCc1ccc(OC)c(OC)c1
active: [6] 0.0538 µM | [12] 100 µM
not listed: [10] | [20]
inactive: all other assays above

CCN(CC)CCOc1ccc(C(=C(Cl)c2ccccc2)c2ccccc2)cc1
inactive: [1] | [2] | [3] | [4] | [5] | [6] | [7] | [8] | [9] | [10] | [11] | [13] | [14] | [15] | [16] | [18] | [19]
active: [1] 5.65 µM and 4.78 µM | [6] 9.35 µM | [7] 11.4 µM | [8] 14.3 µM | [9] 13.8 µM | [11] 10.4 µM | [12] 945 nM [middle of 4 runs] | [14] 9.35 µM | [15] 13.6 µM | [17] 2.59 µM [middle of 4 runs] | [18] 6.09 µM | [19] 11.2 µM

CC(=O)S[C@H](C(=O)N[C@H]1Cc2ccccc2[C@H]2CCC[C@@H](C(=O)O)N2C1=O)C(C)C
active: [12] 40.9 µM
not listed: [13]
inactive: all other assays above
